{"source": "PubChem BioAssay AID1851", "about": "(National Center for Advancing Translational Sciences (NCATS), 2009)", "note": "Several values for one entry are separate records, joined by “and”; a condition that tells them apart may be missing. Equal entries are not always repeated. In all, about 16,000 compounds went through this assay and about 5,700 (36%) were called active. About 24% were inconclusive and are not listed. Some of the results follow. A number with no mark means an inactive call. The call rests on the fitted dose curve; in most records, active means well fitted curve in the direction sought with a large enough effect; inconclusive means small, poorly fitted or top-dose-only effect, or effect the other way; inactive means no such curve, though single readings can be large or run the other way. On the % scale 0 is the no-effect control and ±100 the full control effect."}
{"biological_target": "Cytochrome P450 1A2 (Homo sapiens) (UniProt P05177)", "sequence (P05177 whole entry, looked up)": "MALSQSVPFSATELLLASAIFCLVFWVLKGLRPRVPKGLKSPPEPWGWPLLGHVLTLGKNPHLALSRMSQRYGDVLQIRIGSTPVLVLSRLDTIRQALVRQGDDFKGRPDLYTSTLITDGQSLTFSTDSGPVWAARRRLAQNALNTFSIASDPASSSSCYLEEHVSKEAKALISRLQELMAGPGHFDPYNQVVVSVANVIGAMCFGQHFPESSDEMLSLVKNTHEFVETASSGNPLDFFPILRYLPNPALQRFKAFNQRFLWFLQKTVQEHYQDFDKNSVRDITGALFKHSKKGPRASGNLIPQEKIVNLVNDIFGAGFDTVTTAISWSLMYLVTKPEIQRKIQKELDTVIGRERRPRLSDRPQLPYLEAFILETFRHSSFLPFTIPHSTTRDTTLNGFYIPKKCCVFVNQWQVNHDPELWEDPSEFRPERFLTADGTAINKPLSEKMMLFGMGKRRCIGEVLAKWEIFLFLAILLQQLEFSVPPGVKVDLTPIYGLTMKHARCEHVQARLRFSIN", "experiment": "Cytochrome panel assay with activity outcomes", "details": "recombinant CYP, pro-luciferin dealkylation, luminescence, p450-cyp1a2; series mostly up to 57.1 µM"}
{"compound": "CCOC(=O)c1sc(NS(=O)(=O)c2ccccc2)nc1C", "AC50": "inactive"}
{"compound": "NNCCc1ccccc1", "AC50": "3.16 µM (active) and 1 µM (active)"}
{"compound": "CC1Cc2ccccc2N1C(=O)Cn1c(=O)cc(O)c2ccccc21", "note": "(stereo unspecified)", "AC50": "14.1 µM (active)"}
{"compound": "COc1c(O)cc2c(c1O)[C@@H]1O[C@@H](CO)[C@@H](O)[C@@H](O)[C@@H]1OC2=O", "AC50": "inactive"}
{"compound": "O=C1c2ccccc2C(=O)N1CC1CCCO1", "note": "(stereo unspecified)", "AC50": "14.1 µM (active)"}
{"compound": "C=CCOc1ccc2cccc(/C=N/NC(=O)c3cc4cc([N+](=O)[O-])ccc4s3)c2c1", "AC50": "2.24 µM (active)"}
{"compound": "O=C(NNC(=S)NC(=O)c1cccnc1)c1ccccc1", "AC50": "inactive"}
{"compound": "Cn1c(=O)c2[nH]c(CCC(=O)O)nc2n(C)c1=O", "activity, negative = inhibition": "-3.23% [at 11.4 µM]"}
{"compound": "COc1ccccc1CN1CC[C@@]2(CCCN(C(=O)c3cccn3C)C2)C1", "AC50": "inactive"}
{"compound": "COC(=O)C/C=C\\[C@H](C)[C@@H](OC)c1ccccc1Br", "activity, negative = inhibition": "-0.474% [at 11.4 µM]"}
{"compound": "CCOc1cc(CNCCc2ccc(S(N)(=O)=O)cc2)ccc1OCc1ccc(Cl)cc1", "AC50": "inactive"}
{"compound": "Cc1cccc(Cc2c(C)nc3nc(SCC(=O)NCc4ccco4)nn3c2C)c1", "AC50": "inactive"}
{"compound": "CCCCOC(=O)NS(=O)(=O)c1sc(CC(C)C)cc1-c1ccc(Cn2c(CC)nc3c(C)cc(C)nc32)cc1", "AC50": "31.6 µM (active)"}
{"compound": "CCOc1ccc(C(=O)CCC(=O)O)cc1", "AC50": "inactive"}
{"compound": "CCCCOC(=O)Nc1ccc(C)c(Cl)c1", "AC50": "4.47 µM (active)"}
{"compound": "CO[C@H]1COC(=O)[C@@H](Cc2ccccc2)NC(=O)[C@@H](C)COC(=O)C/C=C\\[C@@H]1C", "activity, negative = inhibition": "-3.6% [at 11.4 µM]"}
{"compound": "CC(=O)Nc1ccc(N2C(=O)CSC2c2c(F)cccc2Cl)cc1", "note": "(stereo unspecified)", "AC50": "inactive"}
{"compound": "CCOc1c2ccc(C(=O)NC3CCCc4ccccc43)cc2nn1C", "note": "(stereo unspecified)", "AC50": "10 µM (active)"}
{"compound": "COc1ccccc1-c1nc(N2CCN(C)CC2)c2ccccc2n1", "AC50": "12.6 µM (active)"}
{"compound": "CC(=O)OC[C@@H]1O[C@@H](O/N=C2/C[C@@H](O)[C@@H](O)[C@@H]3[C@@H]4C(=O)N([C@@H](C)c5ccccc5)C(=O)[C@H]4CC[C@@H]23)[C@H](OC(C)=O)[C@H](OC(C)=O)[C@@H]1OC(C)=O", "activity, negative = inhibition": "4.64% [at 11.4 µM]"}
{"compound": "CCOC(=O)C1CCCN(C/C=C/c2ccccc2[N+](=O)[O-])C1", "note": "(stereo unspecified)", "AC50": "4.47 µM (active)"}
{"compound": "Cc1cc2ccccn2c1C(=O)c1nc(N2CCOCC2)ncc1Cl", "AC50": "15.8 µM (active)"}
{"compound": "CCn1c(=N)c(S(=O)(=O)c2ccc(F)cc2)cc2c(=O)n3ccccc3nc21", "AC50": "1.58 µM (active)"}
{"compound": "O=C1/C(=C/c2cccnc2)SC(=S)N1Cc1ccco1", "AC50": "0.501 µM (active)"}
{"compound": "CN1CCC[C@@H]1CCO[C@](C)(c1ccccc1)c1ccc(Cl)cc1", "AC50": "inactive"}
{"compound": "N#Cc1nc(COc2ccccc2Cl)oc1NCc1ccco1", "AC50": "14.1 µM (active)"}
{"compound": "CCn1c(CC(=O)Nc2ccc(C)cc2)nnc1SCC(=O)Nc1nc(C)cs1", "AC50": "inactive"}
{"compound": "COc1ccc2nc(NC(=O)CSc3nnc(C)s3)sc2c1", "AC50": "2.82 µM (active)"}
{"compound": "O=c1c(-c2ccc(F)c(F)c2)nc2cncnc2n1C1CC1", "AC50": "0.1 µM (active)"}
{"compound": "O=C(O)Cc1cccnc1", "activity, negative = inhibition": "-13.8% [at 11.4 µM]"}
{"compound": "Cc1nn(C)c(C)c1CNC(=O)c1cnn2c1NC(c1ccccc1)CC2C(F)(F)F", "note": "(stereo unspecified)", "AC50": "inactive"}
{"compound": "COc1cc(CNC(=O)CCCC/C=C\\C(C)C)ccc1O", "AC50": "1.58 µM (active) and 3.16 µM (active)"}
{"compound": "O=C1N=C(N2CCOCC2)S/C1=C/c1cccs1", "AC50": "5.62 µM (active)"}
{"compound": "CC(C)NC(=O)N1CCCC2(CCN(S(=O)(=O)c3ccccc3)CC2)C1", "AC50": "inactive"}
{"compound": "C[C@H](N)C(=O)O", "AC50": "inactive"}
{"compound": "CCOC(=O)c1c(-c2ccc(C)o2)csc1NC(=S)NC(=O)N(C)C", "AC50": "1.58 µM (active)"}
{"compound": "CN(C)C(=O)/N=N\\C(=O)N(C)C", "AC50": "inactive"}
{"compound": "COc1ccc(C(=O)Nc2ccc3c(c2)nc(CN2CCN(C(C)=O)CC2)n3C)cc1", "AC50": "inactive"}
{"compound": "NC(=NCCC[C@H](N)C(=O)O)NO", "AC50": "inactive"}
{"compound": "O=c1cc(-c2ccccc2)oc2cc(O)c(O)c(O)c12", "AC50": "0.501 µM (active)"}
{"compound": "O=S(=O)(c1ccccc1)N1N=C(c2cccs2)CC1c1ccc(Br)cc1", "note": "(stereo unspecified)", "AC50": "inactive"}
{"compound": "C[N+]1(NCC[N@@+]2(C)CCc3ccccc3C2)CCCCC1", "activity, negative = inhibition": "-12.7% [at 11.4 µM]"}
{"compound": "CCN(CC)CCOC(=O)c1ccc(N)cc1", "AC50": "inactive"}
{"compound": "O=C(NCC1CCC(C(=O)O)CC1)OCc1ccccc1", "note": "(stereo unspecified)", "AC50": "inactive"}
{"compound": "O=C(O)C1CCCCC1C(=O)Nc1cc(Cl)ccc1Cl", "note": "(stereo unspecified)", "AC50": "inactive"}
{"compound": "N#C/C(=C/N1CCOCC1)c1ccccc1", "AC50": "0.891 µM (active)"}
{"compound": "O=C(NCCN1CCN(Cc2ccccc2)CC1)C1CC(=O)N(C2CCCC2)C1", "note": "(stereo unspecified)", "AC50": "inactive"}
{"compound": "CC1(C)CC(=O)C2=C(C1)Oc1nc3ccccc3cc1C2C(C#N)C#N", "note": "(stereo unspecified)", "AC50": "22.4 µM (active)"}
{"compound": "CS(=O)(=O)N1CCC[C@@]2(CCN(C(=O)Nc3cccc(F)c3)C2)C1", "AC50": "inactive"}
{"compound": "Cc1ccc(C(=O)N/N=C/c2nc3ccccc3n2C)cc1", "AC50": "7.08 µM (active)"}
{"compound": "C=CCNC(=O)c1csc(-c2ccccc2)n1", "AC50": "0.631 µM (active)"}
{"compound": "COc1c(N2CCN(C(=S)Nc3ccc(F)cc3)C(C)C2)c(F)cc2c(=O)c(C(=O)O)cn(C3CC3)c12", "note": "(stereo unspecified)", "AC50": "inactive"}
{"compound": "C=CCn1c(SCC(=O)N2CCc3ccccc3C2)nc2ccccc2c1=O", "AC50": "8.91 µM (active)"}
{"compound": "COC(=O)N1CCC2(CC1)CCN(c1ccccc1)CC2", "AC50": "inactive"}
{"compound": "CC(=O)c1sc(N)c(C(=O)OC(C)C)c1C", "AC50": "3.55 µM (active)"}
{"compound": "COc1cc2c3c(c1OC)C1(C=CC(=O)C=C1)CC3N(C(=O)c1ccccc1)CC2", "note": "(stereo unspecified)", "AC50": "inactive"}
{"compound": "COc1ccc(N2C(=O)CSC2c2cccc(F)c2)c(OC)c1", "note": "(stereo unspecified)", "AC50": "inactive"}
{"compound": "O=C(CCn1c(=O)[nH]c2ccsc2c1=O)Nc1ccc(F)c(F)c1", "AC50": "inactive"}
{"compound": "Cc1ccc(SCc2[nH]nc3c2C(C(C)C)C(C#N)=C(N)O3)cc1", "note": "(stereo unspecified)", "AC50": "12.6 µM (active)"}
{"compound": "CC(=O)N1N=C(c2cccc([N+](=O)[O-])c2)OC1c1ccccc1Cl", "note": "(stereo unspecified)", "AC50": "14.1 µM (active)"}
{"compound": "COc1ccc(-c2nc(-c3cccc(C)c3)nc(N3CCN(C)CC3)c2C#N)cc1", "AC50": "inactive"}
{"compound": "O=C(c1ccc(Cl)cc1)N1CCN(C(=O)c2ccco2)CC1", "AC50": "inactive"}
{"compound": "Cn1c(=O)c(-c2cc(F)cc(F)c2)nc2cnc(Oc3ccccc3)nc21", "AC50": "2 µM (active)"}
{"compound": "Cc1ccc(-n2nc(C)c3c2OC(N)=C(C#N)C3c2ccco2)cc1", "note": "(stereo unspecified)", "AC50": "8.91 µM (active)"}
{"compound": "Nc1nc(N)c2[nH]cnc2n1", "note": "(tested in a mixture with another compound)", "activity, negative = inhibition": "-5.45% [at 2.29 µM]"}
{"compound": "Clc1cccc2c1CN(C1=NCCN1)C2", "AC50": "0.398 µM (active)"}
{"compound": "O[C@@H](C1=C/C(=C\\c2ccncc2)c2ccccc21)c1ccncc1", "AC50": "0.1 µM (active)"}
{"compound": "CCC1(C)CC(CCNS(=O)(=O)c2ccc(C)cc2)(c2ccc(C)cc2)CCO1", "note": "(stereo unspecified)", "AC50": "inactive"}
{"compound": "Cc1c(O)c(=O)n(-c2ccccc2)n1C", "AC50": "inactive"}
{"compound": "COC(=O)N1CCC[C@@]2(CCN(C(=O)Nc3cccc(C#N)c3)C2)C1", "AC50": "inactive"}
{"compound": "CNC(=S)NNC(=O)COc1ccccc1C", "AC50": "15.8 µM (active)"}
{"compound": "CCOC(=O)c1c(NC(C)=O)sc2c(OC)cccc12", "AC50": "0.316 µM (active)"}
{"compound": "Clc1ccc2c(NCCNC3CCCCC3)ccnc2c1", "activity, negative = inhibition": "-10.2% [at 2.29 µM]"}
{"compound": "O=C(c1csnn1)N1CCC2(CCN(Cc3ccccc3)CC2)CC1", "AC50": "inactive"}
{"compound": "O=C1C2C3C=CC(C3)C2C(=O)N1/N=C/c1cn(Cc2ccc(F)cc2)c2ccccc12", "note": "(stereo unspecified)", "AC50": "inactive"}
{"compound": "CCOc1cc2[nH]c(=O)n(CCC(=O)NCc3ccc(OC)cc3)c(=O)c2cc1OCC", "AC50": "inactive"}
{"compound": "CN(C(=O)CN(CCO)CC(=O)N(C)C(C)(C)Cc1ccccc1)C(C)(C)Cc1ccccc1", "activity, negative = inhibition": "-10.5% [at 25.6 µM]"}
{"compound": "CO/N=C\\C[C@@H]1C=C[C@H](OC(C)=O)[C@H](COC(C)=O)O1", "activity, negative = inhibition": "-9.17% [at 11.4 µM]"}
{"compound": "CCN(CC)CCOc1ccc(/C(=C(\\Cl)c2ccccc2)c2ccccc2)cc1", "AC50": "12.6 µM (active)"}
{"compound": "c1ccc2c(NC3CC3)nc(-c3ccoc3)nc2c1", "AC50": "0.316 µM (active)"}
{"compound": "COCCCNC(=O)CN(c1ccc(OC)cc1)S(=O)(=O)c1ccc(NC(C)=O)cc1", "AC50": "inactive"}
{"compound": "Cc1cc(C)nc(NC(=O)/C=C/c2ccc(Cl)cc2Cl)c1", "AC50": "3.16 µM (active)"}
{"compound": "CC(=O)OCc1c(C(F)(F)F)nn(C)c1Sc1ccccc1", "AC50": "15.8 µM (active)"}
{"compound": "CC(=O)[C@@H](C)CCO[C@@]1(C)OCC[C@@H]1C", "activity, negative = inhibition": "-19.3% [at 11.4 µM]"}
{"compound": "COc1ccc(C(=O)NC(C)c2cc(OC)c(OC)cc2Br)cc1", "note": "(stereo unspecified)", "AC50": "14.1 µM (active)"}
{"compound": "CCNc1ncc2nc(-c3ccc(F)cc3)c(=O)n(C[C@H]3CCCO3)c2n1", "AC50": "1.26 µM (active)"}
{"compound": "CC(/C=C/c1ccco1)=N/NC(=O)c1ccccc1Cl", "AC50": "17.8 µM (active)"}
{"compound": "O=S(=O)(NCc1cc(-c2ccccc2)no1)c1ccc(Cl)cc1", "AC50": "7.08 µM (active)"}
{"compound": "CCCCCc1nnc(NC(=O)C(=O)OCC)s1", "AC50": "inactive"}
{"compound": "CO[C@]1(NC(=O)Cc2cccs2)C(=O)N2C(C(=O)O)=C(COC(N)=O)CS[C@H]21", "AC50": "inactive"}
{"compound": "Cc1cccc(OCC(=O)NNC(=O)CSc2ncc(C#N)c(N)n2)c1", "AC50": "inactive"}
